Data on 13 sequences can be found in the supplement of paper PMC13392028.

The test concerns PvIESI-1 RRM domain (Plasmodium vivax PVP01_0939900 aa 896-1203, GST fusion). The experiment in a line: RBNS R-value (6-mer enrichment in protein-bound RNA vs input library) (ratio); higher = stronger binding preference; the methods of the paper give 50 / 100 / 500 nM protein instead. The procedure: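 RNA Bind-n-Seq: recombinant GST-tagged IESI-1 RRM domain was incubated at room temperature with a random 40-nt in vitro transcribed RNA library at 250, 500 or 1000 nM protein. Bound RNA was pulled down on glutathione beads and sequenced. R-value is the enrichment of each 6-mer in the bound RNA relative to the input library. Each 6-mer sits inside the random 40-mer context, not as an isolated oligo. Values are replicate 1 only.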

As to GUGAUA, the “RBNS R-value” is, setting by setting: (protein concentration: 250 nM) 2.04; (protein concentration: 500 nM) 2.34; (protein concentration: 1000 nM) 2.47.

For GCGAUG, the “RBNS R-value” (protein concentration: 250 nM) was 1.97, the “RBNS R-value” (protein concentration: 500 nM) was 2.19 and the “RBNS R-value” (protein concentration: 1000 nM) turned out to be 2.01.

As for UGAUAC, the “RBNS R-value” (protein concentration: 250 nM) was determined as 2.41, the “RBNS R-value” (protein concentration: 500 nM) was 2.83 and the “RBNS R-value” (protein concentration: 1000 nM) is 2.87.

Consider GUGAUU, for which the “RBNS R-value” by setting is: (protein concentration: 250 nM) 2.96; (protein concentration: 500 nM) 3.22; (protein concentration: 1000 nM) 3.1.

Consider CUGAUG, for which the “RBNS R-value” reads like this: (protein concentration: 250 nM) 4.09; (protein concentration: 500 nM) 4.34; (protein concentration: 1000 nM) 4.04.

Take GGUGAU: the “RBNS R-value” is, setting by setting: (protein concentration: 250 nM) 1.97; (protein concentration: 500 nM) 2.19; (protein concentration: 1000 nM) 2.15.

Regarding AAUGAU, the “RBNS R-value” runs as follows: (protein concentration: 250 nM) 3.66; (protein concentration: 500 nM) 3.89; (protein concentration: 1000 nM) 3.94.

UGAUCU: the “RBNS R-value” by setting is: (protein concentration: 250 nM) 2; (protein concentration: 500 nM) 2.15; (protein concentration: 1000 nM) 2.14.

As to CCCGAG, the “RBNS R-value” is, setting by setting: (protein concentration: 250 nM) 1.41; (protein concentration: 500 nM) 1.72; (protein concentration: 1000 nM) 1.72.

As for GAUGGG, the “RBNS R-value” (protein concentration: 250 nM) stood at 2.02, the “RBNS R-value” (protein concentration: 500 nM) was 2.1 and the “RBNS R-value” (protein concentration: 1000 nM) is 2.01.

On to UGAUAA, for which the “RBNS R-value” runs as follows: (protein concentration: 250 nM) 2.82; (protein concentration: 500 nM) 3.29; (protein concentration: 1000 nM) 3.43.

Regarding CCUGAU, the “RBNS R-value” turned out to be 3.03 (protein concentration: 250 nM), 3.36 (protein concentration: 500 nM) and 3.13 (protein concentration: 1000 nM).

For the sequence UUGAUU, the “RBNS R-value” runs as follows: (protein concentration: 250 nM) 4.5; (protein concentration: 500 nM) 4.73; (protein concentration: 1000 nM) 4.43.
